In the library only some 3.3% were active in any assay of this set; here they are far more common.
LDHA block: inhibitors of human lactate dehydrogenase A; P00338; purified LDHA, NADH/diaphorase-resazurin fluorescence; active compounds read low; activity change, % (values are at about 110 or 230 µM); hit rate 0.15% among 480,000; AID 1347041; in the data active means activity change below about -30%; inconclusive means mostly about -25% to -30%
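Enzyme activity of human lactate dehydrogenase 5 (2 nM; 0.06 mM NADH, 0.2 mM pyruvate, 5 min, RT) is measured via a resazurin/diaphorase fluorescence readout of residual NADH.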
PI5P4K alpha inh: PI5P4K alpha (human) kinase inhibition; max response, %; PI5P4Kalpha enzyme, ADP-Glo luminescence, 60 min; active compounds read low; AID 652105; hit rate 1.2% among 330,000; active means max response of -50% or lower; inconclusive means between -30% and -50%; inactive means -30% or higher; further: value at the top dose of about 77 µM
Target sequence (P48426 whole entry, looked up): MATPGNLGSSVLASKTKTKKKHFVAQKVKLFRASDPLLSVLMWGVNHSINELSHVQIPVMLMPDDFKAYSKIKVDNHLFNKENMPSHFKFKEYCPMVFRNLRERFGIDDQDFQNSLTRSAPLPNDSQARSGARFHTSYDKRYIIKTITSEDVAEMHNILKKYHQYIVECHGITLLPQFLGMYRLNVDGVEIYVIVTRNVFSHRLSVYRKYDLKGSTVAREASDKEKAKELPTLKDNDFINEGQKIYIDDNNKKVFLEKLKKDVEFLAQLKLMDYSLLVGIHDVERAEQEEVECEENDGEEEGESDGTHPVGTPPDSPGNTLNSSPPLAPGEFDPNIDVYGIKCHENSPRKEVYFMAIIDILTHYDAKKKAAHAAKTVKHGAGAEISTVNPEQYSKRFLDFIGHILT
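Enzyme plus substrate dispensed, test compounds pinned in, then ATP (5 microM final) added. After 60 min at RT, ADP-Glo reagent 1 for 45 min and reagent 2 for 30 min preceded luminescence imaging.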
PI4K2A inh: PI4K2A (human) kinase inhibition. purified PI4K2A, ADP-Glo luminescence, 1 h; active compounds read low. activity change, negative = inhibition, % at 76.9 µM. hit rate 0.13% among 420,000. AID 1346378; in the data active means activity change below about -50%; inconclusive means mostly about -30% to -49%
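In this quantitative HTS, ADP production by PI4K2A was quantified luminescently after 1 h at ambient temperature; 100 microM adenosine served as plate-quality control.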
D3 antag: D3 dopamine receptor (human) antagonism | P35462 | D3R cells, DiscoveRx beta-arrestin luminescence, antagonist mode; active compounds read low | max response, negative = inhibition, % | hit rate 2.5% among 360,000; in the data active means max response below about -50%; inconclusive means no clear call, values can overlap the other calls
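Cells plated overnight at 1500 cells/well, then exposed to library compounds with dopamine controls for 90 minutes at 37 degrees C. DiscoveRx reagent added for 30–60 minutes at room temperature; luminescence read, quantitative HTS format.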
DRD3 agonist: activates the human D3 dopamine receptor; D3R DiscoveRx beta-arrestin cells, luminescence, 90 min; max activation, %; hit rate 0.58% among 410,000; in the data active means max activation above about 30%
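Agonist-mode cell screen: cells plated at 1500/well and incubated overnight at 37 °C, then exposed to library compounds for 90 min at 37 °C. Detection reagent was added for 30–60 min at room temperature, and luminescence was read.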
ADP-Glo interf: interferes with ADP-Glo detection without enzyme present | ADP-Glo detection counter-screen, luciferase luminescence, no enzyme | AID 743285 | 1,100 tested, under 10 active | Potency, µM (highest dose often 76.9 µM), most hits filed as inhibitors | shares compounds with PI5P4K alpha inh; active means well fitted curve in the direction sought with a large enough effect; inconclusive means small, poorly fitted or top-dose-only effect, or another doubt; inactive means no such curve, though single readings can be large or run the other way
Hits are given with their value; . = inactive; ? = inconclusive; / = not tested or not shown.

SMILES | LDHA block | PI5P4K alpha inh | PI4K2A inh | D3 antag | DRD3 agonist | ADP-Glo interf
Cc1sc(-n2c(C)cc(/C=N/n3cnnc3)c2C)c(C#N)c1C | . | / | . | . | . | /
Cc1csc(NC(=O)CSc2nc3[nH]ncc3c(=O)[nH]2)n1 | . | / | . | . | . | .
COc1cc(/C=C2/C(=O)ON=C2c2ccccc2)ccc1O | . | ? | . | . | . | /
COc1ccc(CCNC(=O)CNCC(c2ccccc2)N(C)C)cc1OC (stereo not given) | ? | . | . | . | . | .
CCOC(=O)C1CCN(CCC(=O)Nc2ccc(Br)cc2)CC1 | . | . | . | . | . | /
COc1cccc(CNC(=O)CN2c3cccc4cccc(c34)S2(=O)=O)c1 | . | -65 | . | . | . | .
Cc1ccc(-c2csc(NC(=O)c3ccno3)n2)cc1 | . | -53.2 | . | . | . | .
O=c1[nH]c(N2CCOCC2)cc2ccccc12 | . | . | ? | . | . | .
Cc1cc(C)c(S(=O)(=O)Nc2cccc(S(=O)(=O)C3CCCC3)c2)c(C)c1 | . | / | / | / | / | /
Cc1c(C(=O)OCC(C)C)[nH]c2c1C(=O)CC(c1ccco1)C2 (stereo not given) | . | -56 | . | -53 | . | .
O=C(CSc1nc(-c2ccccc2)cc(=O)[nH]1)N1CCc2ccccc21 | . | -50 | . | . | . | .
Cc1ccc(N(C(=O)CNC(=O)c2ccco2)C(C(=O)NC2CCCC2)c2cccnc2)c(C)c1 (stereo not given) | . | -58.5 | . | . | . | .
C[C@@H]1Cc2c(O)c(O)cc(O)c2C(=O)O1 | . | . | . | . | . | /
Cc1ccc(Nc2nnc(SCC(=O)NCc3ccco3)s2)cc1 | . | -52 | . | . | . | .
CNS(=O)(=O)c1cc(C(=O)NCc2ccc(-c3nc4ccccc4s3)o2)ccc1Cl | . | / | / | / | / | /
O=C(Nc1nnc(SCc2ccc(Cl)cc2)s1)c1ccco1 | . | -57 | . | ? | . | .
O=C(CSc1nc(=O)n2cc(Cl)ccc2n1)Nc1ccc2c(c1)OCCO2 | . | -54 | . | . | . | .
CCN(CC)C(=O)N1c2ccccc2C=Cc2ccccc21 | . | . | . | . | . | /
NS(=O)(=O)c1ccc(CCNC(=O)c2ccc3nccnc3c2)cc1 | . | -68 | . | . | . | .
COc1ccccc1N(C)S(=O)(=O)c1ccc(Cl)c(C(=O)Nc2cccc(C)n2)c1 | . | . | . | . | . | /
Cc1ccc(C)c(NC(=O)CSc2sc3c(O)cc(=O)[nH]c3c2C#N)c1 | . | -64 | . | . | . | .
CCCCCc1cc(=O)oc2c(C(CCN3CCCC(C)C3)c3ccc(N(C)C)cc3)c(OC)cc(OC)c12 (stereo not given) | . | . | . | . | . | /
COc1ccccc1NC(=O)CSc1sc2c(O)cc(=O)[nH]c2c1C#N | . | -66 | . | . | . | .
O=C(Cn1c(=O)n(-c2ccccc2)c(=O)c2sccc21)NC1CCc2ccccc21 (stereo not given) | . | / | / | / | / | /
Oc1ccc(CNc2ccccc2F)c2cccnc12 | . | ? | . | . | . | .
SMILES | LDHA block | PI5P4K alpha inh | PI4K2A inh | D3 antag | DRD3 agonist | ADP-Glo interf
Cc1cc(NC(=O)CSc2nc3[nH]c(=O)cc(O)c3s2)ccc1Br | . | -58 | . | . | . | .
Cc1c(CC(=O)O)c(=O)oc2c(C)c3occ(-c4ccc(Br)cc4)c3cc12 | . | -50.7 | . | . | . | .
O=C(CSc1nnc(Nc2ccccc2)s1)NCc1ccco1 | . | . | . | . | . | /
O=C(COC(=O)c1ccccc1Br)NCCC1=CCCCC1 | . | . | . | . | . | /
COc1ccc(NC(=O)CSc2sc3c(O)cc(=O)[nH]c3c2C#N)c(OC)c1 | . | -65 | . | . | . | .
O=C(O)CC(C(=O)O)C1CCCO1 (stereo not given) | . | / | / | / | / | /
CC(NC(=O)CN1c2cccc3cccc(c23)S1(=O)=O)c1ccc(S(N)(=O)=O)cc1 (stereo not given) | . | -55 | . | . | . | .
NC(=O)C1CCN(c2cc(Cl)nc(N)n2)CC1 | . | -53 | . | . | . | .
CCCCNC(=S)N/N=C1\C(=O)c2cccc3cccc1c23 | . | . | . | . | . | /
CC(=O)Cn1nnc2sc(-c3ccccc3)cc2c1=O | . | -54 | . | . | . | .
COc1ccc(-c2csc(NC(=O)CSc3nc4ccccc4o3)n2)cc1 | . | / | / | / | / | /
CN(c1cccc(NC(=O)c2ccc(N(C)S(=O)(=O)c3ccccc3)cc2)c1)S(C)(=O)=O | . | -56 | . | . | . | .
N#CC(C#N)=Cc1cc(-c2ccccc2)[nH]c1-c1ccccc1 | . | / | / | / | / | /
CC(C)Oc1ccc(/C=C(/C#N)c2ccc(C(F)(F)F)cn2)cc1 | . | / | / | / | / | /
Cc1cnc(NC(=O)c2sc(Nc3ccccc3)nc2N)o1 | . | -55 | . | . | . | .
O=c1cc(CSc2ccc(Cl)cc2)nc2nc[nH]n12 | . | -67.2 | . | . | . | .
Nc1n[nH]c(CC(=O)N(Cc2ccco2)C2(C(=O)Nc3ccccc3)CCCCC2)n1 | . | / | / | / | / | /
N#Cc1cc(-c2ccccc2)nn1-c1ccccc1 | . | -80 | . | . | . | .
OCC[C@@H]1C[C@H](O)[C@@H](O)[C@@]2(Cc3ccccc3CCO2)O1 | . | . | . | . | . | /
COc1ccc(C(=O)N2CCC2(C)C(=O)O)cc1F (stereo not given) | . | ? | . | . | . | .
N#Cc1ccc(COC(=O)CC(NC(N)=O)c2ccc(Cl)cc2)cc1 (stereo not given) | . | ? | . | . | . | .

High-throughput results deposited in PubChem by National Center for Advancing Translational Sciences (NCATS).
